Source: PubChem BioAssay
Only some compounds are listed: those with a hit (about 1.1% of all), similar ones and a draw of the others.
NCOA3 inh – human NCOA3 inhibition. Q9Y6Q9. HEK293 GAL4-SRC3 luciferase reporter, luminescence. inhibition, % at 3.6 µM. 360,000 tested, 0.17% active. AID 588352;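 active = inhibition above a per-campaign cutoff, the mean of all compounds plus 3 SD, cut at about 60% in these data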;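 also: 0% = DMSO-treated cells and 100% = gossypol-treated cells at 36 µM; higher means less SRC3-driven luciferase light from the GAL4 reporter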
GalR3 antagonist – blocks the human galanin receptor 3 | O60755 | HEK293 GalR3-CNG cAMP membrane potential fluorescence; galR3 body fused to GalR1 C-terminus | inhibition, % at 3 µM | 360,000 tested, 0.44% active;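 active = inhibition above the screen-wide average plus 3 SD, cut at about 13% in these data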;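 also: forskolin and galanin both at EC90 stimulate the cells; cAMP rise reported by CNG channel membrane potential dye signal; 0% = forskolin plus galanin with DMSO and 100% = forskolin alone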
LRH-1 inv ag – suppresses constitutive activity of human LRH-1; 360,000 tested, 0.13% active; HEK293T StAR-luciferase reporter, LRH-1 transfected, 24 h; inhibition, % at 3.6 µM;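 active = inhibition above the mean inhibition of all tested compounds plus 3 SD, cut at about 73% in these data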;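 also: 0% = DMSO wells and 100% = reporter-only cells lacking LRH-1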
SRC2 inh – inhibits human steroid receptor coactivator 2. Q15596. HEK293 GAL4-SRC2 luciferase reporter, luminescence. inhibition, % at 9 µM. 370,000 tested, 0.17% active;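 active = inhibition above the mean inhibition of all tested compounds plus 3 SD, set per campaign, cut at about 52% in these data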;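 also: 0% = DMSO treated cells and 100% = cells given Gossypol at 36 µM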
NR2F2 inh – NR2F2 (human) inhibition, primary screen | HEK293T NGFI-A luciferase reporter, luminescence | inhibition, % at 8.6 µM | P24468 | 370,000 tested, 0.7% active;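 active = inhibition above a per-plate cutoff, mean inhibition of test wells between control levels plus 3 SD, cut at about 38% in these data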;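 also: cells cotransfected with COUP-TFII expression vector driving the NGFI-A reporter; 0% = median of COUP-TF2 test wells and 100% = reporter-only cells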
SRC1 inh – inhibitors of human steroid receptor coactivator 1 (SRC1) | Q15788 | HEK293 GAL4-SRC1 luciferase reporter, luminescence | inhibition, % at 3.6 µM | 360,000 tested, 0.12% active;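 active = inhibition above the campaign mean plus 3 SD, with each screening campaign given its own cutoff, cut at about 60% in these data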;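 also: 0% = DMSO treated cells and 100% = gossypol at 36 µM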
Target sequence (Q15788 whole entry, looked up, the tested form may be a part): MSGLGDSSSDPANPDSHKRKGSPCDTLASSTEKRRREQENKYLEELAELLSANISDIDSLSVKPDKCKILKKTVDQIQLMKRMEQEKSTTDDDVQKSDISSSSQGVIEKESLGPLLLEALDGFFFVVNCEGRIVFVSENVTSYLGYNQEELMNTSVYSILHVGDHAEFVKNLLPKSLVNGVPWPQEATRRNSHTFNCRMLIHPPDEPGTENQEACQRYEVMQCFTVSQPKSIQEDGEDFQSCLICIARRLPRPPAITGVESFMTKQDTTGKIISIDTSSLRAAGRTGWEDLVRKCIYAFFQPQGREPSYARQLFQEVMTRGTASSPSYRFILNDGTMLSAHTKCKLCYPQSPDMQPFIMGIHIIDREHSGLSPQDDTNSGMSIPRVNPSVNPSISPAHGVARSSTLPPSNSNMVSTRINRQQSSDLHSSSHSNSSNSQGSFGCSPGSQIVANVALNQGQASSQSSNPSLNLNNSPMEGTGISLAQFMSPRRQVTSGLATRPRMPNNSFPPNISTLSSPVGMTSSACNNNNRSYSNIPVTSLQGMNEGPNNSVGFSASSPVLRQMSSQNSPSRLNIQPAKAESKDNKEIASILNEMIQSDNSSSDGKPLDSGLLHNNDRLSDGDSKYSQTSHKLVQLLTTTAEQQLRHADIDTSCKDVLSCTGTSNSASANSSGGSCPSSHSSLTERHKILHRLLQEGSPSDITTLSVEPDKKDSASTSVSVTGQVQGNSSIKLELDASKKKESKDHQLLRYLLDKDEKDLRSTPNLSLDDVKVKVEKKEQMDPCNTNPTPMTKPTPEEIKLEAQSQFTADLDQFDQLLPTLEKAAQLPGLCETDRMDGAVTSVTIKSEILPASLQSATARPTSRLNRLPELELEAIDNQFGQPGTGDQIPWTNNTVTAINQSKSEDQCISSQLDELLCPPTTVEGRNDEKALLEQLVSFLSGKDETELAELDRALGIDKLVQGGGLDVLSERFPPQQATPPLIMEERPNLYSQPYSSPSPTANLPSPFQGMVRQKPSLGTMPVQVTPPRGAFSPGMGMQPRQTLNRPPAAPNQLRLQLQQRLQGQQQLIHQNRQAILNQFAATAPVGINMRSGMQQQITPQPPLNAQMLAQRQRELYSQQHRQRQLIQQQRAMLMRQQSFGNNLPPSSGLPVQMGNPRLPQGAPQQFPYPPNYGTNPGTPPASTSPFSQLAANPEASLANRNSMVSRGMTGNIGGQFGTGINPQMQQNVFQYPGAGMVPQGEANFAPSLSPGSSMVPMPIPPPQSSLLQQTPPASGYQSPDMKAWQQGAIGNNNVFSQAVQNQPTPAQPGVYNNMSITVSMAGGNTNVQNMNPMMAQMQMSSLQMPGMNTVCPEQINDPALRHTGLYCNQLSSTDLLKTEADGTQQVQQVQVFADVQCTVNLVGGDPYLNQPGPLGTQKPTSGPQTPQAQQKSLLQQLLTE
GalR3 conf – GalR3 (human) antagonism, confirmation; shares compounds with GalR3 antagonist; HEK293 GalR3 CNG cAMP biosensor, membrane potential fluorescence; galR3 fused to GalR1 carboxy tail; challenged with forskolin and galanin at EC90; inhibition, % at 3 µM; 1,600 tested, 59% active; AID 652245;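 active = inhibition above the primary screen's cutoff, the mean inhibition of all screened compounds plus 3 SD, cut at about 13% in these data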;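 also: 0% = forskolin plus galanin and 100% = forskolin alone with DMSO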
HEK-CNG parental – counter-screen for GalR3 antagonists: nonspecific agonists in parental HEK-CNG cells | 1,600 tested, 10% active | AID 652268 | shares compounds with GalR3 antagonist | HEK293-CNG parental cells, cAMP membrane potential fluorescence; normalised: DMSO wells 0%, forskolin wells 100% | activation, % at 3 µM; in the data active = activation above about 1.3%
* hit, by the source's call; nt = not tested or not shown.

SMILES | NCOA3 inh | GalR3 antagonist | LRH-1 inv ag | SRC2 inh | NR2F2 inh | SRC1 inh | GalR3 conf | HEK-CNG parental
COc1ccc(S[C@]2(C(=O)N3CCOCC3)CC(=O)N(C(=O)CCc3ccccc3)[C@@H]2c2ccc(OC)cc2)cc1 | nt | nt | nt | 12 | 5 | nt | nt | nt
CC(=O)Nc1ccc(NC(=O)c2ccc3sc([C@H]4C[C@H](O)[C@@H](CO)O4)nc3c2)cc1 | 2 | -6 | 9 | 4 | 2 | -10 | nt | nt
COc1ccc(OCC(O)CNC(=O)c2ccc(OC)cc2)cc1 (configuration not stated) | 0 | 14* | -5 | 6 | -2 | 2 | 4 | 0
CC1CCCCN1S(=O)(=O)c1ccc(S(=O)(=O)N(Cc2ccccc2)Cc2ccco2)cc1 (configuration not stated) | -1 | 13* | -6 | 19 | 0 | 3 | 11 | -1
COc1cc2c(cc1NC(=O)CSc1nnc(COc3ccccc3)n1Cc1ccco1)oc1ccccc12 | nt | nt | nt | -36 | -2 | nt | nt | nt
CC(=O)N/C(=C\c1ccc2c(c1)OCO2)C(=O)NC(C(=O)O)c1ccccc1 (configuration not stated) | 14 | -8 | -7 | -10 | 3 | -1 | nt | nt
Cc1ccccc1-c1cc(C(=O)Nc2sc(C(=O)OC(C)C)c(C)c2C#N)c2ccccc2n1 | 55 | 71* | 22 | 3 | 22 | 30 | 100* | 1
CCCCOc1ccc([N+](=O)[O-])cc1C(=O)O | 12 | 17* | 8 | -1 | 21 | -6 | 2 | 0
Cc1cc(NC(=O)c2ccc(NS(=O)(=O)c3ccc(F)cc3)cc2)no1 | nt | nt | nt | 2 | -7 | nt | nt | nt
CCc1nc2sc(C#N)c(N)c2c2c1CCCC2 | -29 | 42* | 3 | -3 | -26 | -24 | 57* | -1
CC(=O)Nc1ccc(NC(=O)c2ccc(CN3CCc4ccccc4C3)cc2)cc1 | -7 | -10 | -5 | -4 | 2 | -25 | nt | nt
CCc1nnc(NC(=O)c2nc3nc(C)cc(C)n3n2)s1 | 4 | 13* | -10 | -12 | -12 | -5 | 0 | 0
O=C(Nc1nc(-c2ccc(Cl)cc2Cl)cs1)c1ccc(OCC2CCCO2)cc1 (configuration not stated) | 24 | 92* | -9 | -3 | 14 | 23 | 109* | -1
CCN(CC)S(=O)(=O)c1ccc(NC(=O)c2ccccc2N(C)S(C)(=O)=O)cc1 | -12 | -3 | -1 | -9 | -1 | 10 | nt | nt
COc1ccccc1/C=C/C(=O)OCC(=O)N1CCCCC1 | -14 | -6 | -15 | -29 | -13 | -25 | nt | nt
Cc1ccsc1C1C(C#N)=C(N)Oc2n[nH]c(C)c21 (configuration not stated) | 10 | 30* | 0 | 21 | -4 | -26 | -1 | 0
NC(=Nc1cccc(F)c1)NC(=O)OCc1ccccc1 | nt | nt | nt | -49 | -67 | nt | nt | nt
CCn1c(=O)[nH]n(C/C(C)=C\c2c[n+](Cc3ccc4c(c3)OCO4)c(N)[nH]2)c1=O | nt | nt | nt | nt | -8 | nt | nt | nt
COc1ccc(CCNC(=O)c2ccc3c(c2)OCCO3)cc1 | -42 | -6 | -76 | -29 | -20 | -39 | nt | nt
O=C(CCc1ccccc1)N[C@H]1[C@@H](OC(=O)c2cccnc2)CCC[C@]12C(=O)N(Cc1ccccc1)c1ccccc12 | nt | nt | nt | 16 | 10 | nt | nt | nt
CC(C)C(=O)NC(c1ccc([N+](=O)[O-])cc1)c1c(O)ccc2ccccc12 (configuration not stated) | 9 | -7 | 24 | -15 | 16 | 8 | nt | nt
CCOC(=O)[C@@]12CCCC3=C1N(CCC3)C(=O)[C@H]2CC(=O)NCc1ccc(C)o1 | nt | nt | nt | -9 | 5 | nt | nt | nt
Cn1c(CNc2nc3ccccc3n2C)nc2ccccc21 | -46 | 15* | -69 | -51 | -26 | -40 | 0 | 0
O=C(CCC(=O)c1cccs1)OCC(=O)c1ccc(Cl)s1 | -6 | nt | 7 | -6 | -3 | 1 | 1 | 0
